{"source": "paper PMC11062922", "about": "(Nature Chemical Biology, 2023)", "key": {"[1]": {"system": "CHEK1", "settings": "read-out: apparent Kd, n = 1"}, "[2]": {"system": "ERN1", "settings": "read-out: apparent Kd, n = 1"}}, "note": "Like-named read-outs stand apart in the source and are kept apart here."}
{"substance": "Lestaurtinib", "values": [{"measurement": "potency estimated from few doses", "setting": "[1]; compound concentrations:100 nM and 1000 nM (sheet 'Lestaurtinib' of Supplementary Table 1),run:Lestaurtinib_02601_R1,Plate:MR018", "result": 98, "unit": "nM"}, {"measurement": "potency estimated from few doses", "setting": "[1]; compound concentrations:100 nM and 1000 nM (sheet 'Lestaurtinib' of Supplementary Table 1),run:Lestaurtinib_02601_R3,Plate:MR018", "result": 78.8, "unit": "nM"}, {"measurement": "potency estimated from few doses", "setting": "[1]; compound concentrations:100 nM and 1000 nM (sheet 'Lestaurtinib' of Supplementary Table 1),run:Lestaurtinib_02606_R1,Plate:MR019", "result": 88.5, "unit": "nM"}, {"measurement": "potency estimated from few doses", "setting": "[1]; compound concentrations:100 nM and 1000 nM (sheet 'Lestaurtinib' of Supplementary Table 1),run:Lestaurtinib_02606_R2,Plate:MR019", "result": 74.1, "unit": "nM"}, {"measurement": "potency estimated from few doses", "setting": "[1]; compound concentrations:100 nM and 1000 nM (sheet 'Lestaurtinib' of Supplementary Table 1),run:Lestaurtinib_02606_R3,Plate:MR019", "result": 97, "unit": "nM"}, {"measurement": "potency estimated from few doses", "setting": "[1]; compound concentrations:100 nM and 1000 nM (sheet 'Lestaurtinib' of Supplementary Table 1),run:Lestaurtinib_02624_R2,Plate:MR020", "result": 93, "unit": "nM"}, {"measurement": "potency estimated from few doses", "setting": "[1]; compound concentrations:100 nM and 1000 nM (sheet 'Lestaurtinib' of Supplementary Table 1),run:Lestaurtinib_02624_R3,Plate:MR020", "result": 79, "unit": "nM"}, {"measurement": "potency estimated from few doses", "setting": "[1]; compound concentrations:100 nM and 1000 nM (sheet 'Lestaurtinib' of Supplementary Table 1),run:Lestaurtinib_02724_R3,Plate:MR021", "result": 92, "unit": "nM"}, {"measurement": "potency estimated from few doses", "setting": "[1]; compound concentrations:100 nM and 1000 nM (sheet 'Lestaurtinib' of Supplementary Table 1),run:Lestaurtinib_02741_R1,Plate:MR023", "result": 88, "unit": "nM"}, {"measurement": "potency estimated from few doses", "setting": "[1]; compound concentrations:100 nM and 1000 nM (sheet 'Lestaurtinib' of Supplementary Table 1),run:Lestaurtinib_02748_R1,Plate:MR024", "result": 69.5, "unit": "nM"}, {"measurement": "potency estimated from few doses", "setting": "[1]; compound concentrations:100 nM and 1000 nM (sheet 'Lestaurtinib' of Supplementary Table 1),run:Lestaurtinib_02748_R3,Plate:MR024", "result": 80.1, "unit": "nM"}, {"measurement": "potency estimated from few doses", "setting": "[1]; compound concentrations:100 nM and 1000 nM (sheet 'Lestaurtinib' of Supplementary Table 1),run:Lestaurtinib_02752_R1,Plate:MR025", "result": 75.5, "unit": "nM"}, {"measurement": "potency estimated from few doses", "setting": "[1]; compound concentrations:100 nM and 1000 nM (sheet 'Lestaurtinib' of Supplementary Table 1),run:Lestaurtinib_02765_R2,Plate:MR026", "result": 98.7, "unit": "nM"}, {"measurement": "potency estimated from few doses", "setting": "[1]; compound concentrations:100 nM and 1000 nM (sheet 'Lestaurtinib' of Supplementary Table 1),run:Lestaurtinib_02765_R3,Plate:MR026", "result": 75.5, "unit": "nM"}, {"measurement": "potency estimated from few doses", "setting": "[1]; compound concentrations:100 nM and 1000 nM (sheet 'Lestaurtinib' of Supplementary Table 1),run:Lestaurtinib_02766_R1,Plate:MR027", "result": 92, "unit": "nM"}, {"measurement": "potency estimated from few doses", "setting": "[1]; compound concentrations:100 nM and 1000 nM (sheet 'Lestaurtinib' of Supplementary Table 1),run:Lestaurtinib_02766_R2,Plate:MR027", "result": 71.2, "unit": "nM"}, {"measurement": "potency estimated from few doses", "setting": "[1]; compound concentrations:100 nM and 1000 nM (sheet 'Lestaurtinib' of Supplementary Table 1),run:Lestaurtinib_02766_R3,Plate:MR027", "result": 82.7, "unit": "nM"}, {"measurement": "potency estimated from few doses", "setting": "[1]; compound concentrations:100 nM and 1000 nM (sheet 'Lestaurtinib' of Supplementary Table 1),run:Lestaurtinib_02768_R1,Plate:MR028", "result": 82.7, "unit": "nM"}, {"measurement": "potency estimated from few doses", "setting": "[1]; compound concentrations:100 nM and 1000 nM (sheet 'Lestaurtinib' of Supplementary Table 1),run:Lestaurtinib_02768_R3,Plate:MR028", "result": 86.1, "unit": "nM"}, {"measurement": "potency estimated from few doses", "setting": "[1]; compound concentrations:100 nM and 1000 nM (sheet 'Lestaurtinib' of Supplementary Table 1),run:Lestaurtinib_02795_R1,Plate:MR022", "result": 89.5, "unit": "nM"}, {"measurement": "potency estimated from few doses", "setting": "[1]; compound concentrations:100 nM and 1000 nM (sheet 'Lestaurtinib' of Supplementary Table 1),run:Lestaurtinib_02795_R2,Plate:MR022", "result": 80.2, "unit": "nM"}, {"measurement": "potency estimated from few doses", "setting": "[1]; compound concentrations:100 nM and 1000 nM (sheet 'Lestaurtinib' of Supplementary Table 1),run:Lestaurtinib_02795_R3,Plate:MR022", "result": 211, "unit": "nM"}, {"measurement": "potency estimated from few doses", "setting": "[1]; compound concentrations:100 nM and 1000 nM (sheet 'Lestaurtinib' of Supplementary Table 1),run:Lestaurtinib_02802_R1,Plate:MR029", "result": 84.3, "unit": "nM"}, {"measurement": "potency estimated from few doses", "setting": "[1]; compound concentrations:100 nM and 1000 nM (sheet 'Lestaurtinib' of Supplementary Table 1),run:Lestaurtinib_02802_R2,Plate:MR029", "result": 91.6, "unit": "nM"}, {"measurement": "potency estimated from few doses", "setting": "[1]; compound concentrations:100 nM and 1000 nM (sheet 'Lestaurtinib' of Supplementary Table 1),run:Lestaurtinib_02802_R3,Plate:MR029", "result": 91.6, "unit": "nM"}, {"measurement": "potency estimated from few doses", "setting": "[1]; compound concentrations:100 nM and 1000 nM (sheet 'Lestaurtinib' of Supplementary Table 1),run:Lestaurtinib_02896_R1,Plate:MR030", "result": 73.7, "unit": "nM"}, {"measurement": "potency estimated from few doses", "setting": "[1]; compound concentrations:100 nM and 1000 nM (sheet 'Lestaurtinib' of Supplementary Table 1),run:Lestaurtinib_02896_R2,Plate:MR030", "result": 70, "unit": "nM"}, {"measurement": "potency estimated from few doses", "setting": "[1]; compound concentrations:100 nM and 1000 nM (sheet 'Lestaurtinib' of Supplementary Table 1),run:Lestaurtinib_02896_R3,Plate:MR030", "result": 66.7, "unit": "nM"}, {"measurement": "potency estimated from few doses", "setting": "[1]; compound concentrations:100 nM and 1000 nM (sheet 'Lestaurtinib' of Supplementary Table 1),run:Lestaurtinib_03172_R2,Plate:MR031", "result": 83.5, "unit": "nM"}, {"measurement": "potency estimated from few doses", "setting": "[1]; compound concentrations:100 nM and 1000 nM (sheet 'Lestaurtinib' of Supplementary Table 1),run:Lestaurtinib_03172_R3,Plate:MR031", "result": 94.3, "unit": "nM"}, {"measurement": "potency estimated from few doses", "setting": "[1]; compound concentrations:100 nM and 1000 nM (sheet 'Lestaurtinib' of Supplementary Table 1),run:Lestaurtinib_03260_R3,Plate:MR033", "result": 67.9, "unit": "nM"}, {"measurement": "potency estimated from few doses", "setting": "[2]; compound concentrations:100 nM and 1000 nM (sheet 'Lestaurtinib' of Supplementary Table 1),run:Lestaurtinib_02339_R1,Plate:MR001", "result": 97.9, "unit": "nM"}, {"measurement": "potency estimated from few doses", "setting": "[2]; compound concentrations:100 nM and 1000 nM (sheet 'Lestaurtinib' of Supplementary Table 1),run:Lestaurtinib_02339_R2,Plate:MR001", "result": 65.8, "unit": "nM"}, {"measurement": "potency estimated from few doses", "setting": "[2]; compound concentrations:100 nM and 1000 nM (sheet 'Lestaurtinib' of Supplementary Table 1),run:Lestaurtinib_02339_R3,Plate:MR001", "result": 47, "unit": "nM"}, {"measurement": "potency estimated from few doses", "setting": "[2]; compound concentrations:100 nM and 1000 nM (sheet 'Lestaurtinib' of Supplementary Table 1),run:Lestaurtinib_02364_R1,Plate:MR002", "result": 75.2, "unit": "nM"}, {"measurement": "potency estimated from few doses", "setting": "[2]; compound concentrations:100 nM and 1000 nM (sheet 'Lestaurtinib' of Supplementary Table 1),run:Lestaurtinib_02364_R2,Plate:MR002", "result": 58.2, "unit": "nM"}, {"measurement": "potency estimated from few doses", "setting": "[2]; compound concentrations:100 nM and 1000 nM (sheet 'Lestaurtinib' of Supplementary Table 1),run:Lestaurtinib_02367_R1,Plate:MR003", "result": 83.4, "unit": "nM"}, {"measurement": "potency estimated from few doses", "setting": "[2]; compound concentrations:100 nM and 1000 nM (sheet 'Lestaurtinib' of Supplementary Table 1),run:Lestaurtinib_02367_R3,Plate:MR003", "result": 76.1, "unit": "nM"}, {"measurement": "potency estimated from few doses", "setting": "[2]; compound concentrations:100 nM and 1000 nM (sheet 'Lestaurtinib' of Supplementary Table 1),run:Lestaurtinib_02381_R1,Plate:MR004", "result": 44.2, "unit": "nM"}, {"measurement": "potency estimated from few doses", "setting": "[2]; compound concentrations:100 nM and 1000 nM (sheet 'Lestaurtinib' of Supplementary Table 1),run:Lestaurtinib_02381_R2,Plate:MR004", "result": 58, "unit": "nM"}, {"measurement": "potency estimated from few doses", "setting": "[2]; compound concentrations:100 nM and 1000 nM (sheet 'Lestaurtinib' of Supplementary Table 1),run:Lestaurtinib_02407_R1,Plate:MR005", "result": 74.7, "unit": "nM"}, {"measurement": "potency estimated from few doses", "setting": "[2]; compound concentrations:100 nM and 1000 nM (sheet 'Lestaurtinib' of Supplementary Table 1),run:Lestaurtinib_02407_R3,Plate:MR005", "result": 65.8, "unit": "nM"}]}
